Results published in the supplement of paper PMC10849652.
Of roughly 8,800 targets only a part is listed; those with a hit were picked by preference. About 0.5% of all pairs of compound and target were hits. Values without a mark were called inactive.

Legend:
Assay in all cases: log2 fold change, soluble protein after heating vs DMSO (PISA); higher = thermal stabilisation; K562 lysate, 10 uM; active = over 0.2 and 3.5 SD of the protein, either way, in both replicates (recomputed)
[1] = compound: CN1CC[C@H](c2c(O)cc(O)c3c(=O)cc(-c4ccccc4Cl)oc23)[C@H](O)C1 [alvocidib]
Procedure, shortened: (§1)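 Dounce homogenisation of K562 pellets in PBS pH 7.4 with 1 mM MgCl2 produced a crude extract, used at 1 mg/mL protein. Exposure to 10 μM compound lasted 30 min, and aliquots were then heated for 3 min across 48°C-58°C, pooled and brought to 0.5% NP-40 at 4°C. The supernatant after 21,000xg for 90 min was quantified by TMTpro 16plex LC-MS/MS with channel sums equalised. Duplicate values are given as log-two fold change in thermal stability relative to solvent controls.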

[2] = compound: CN1CCc2c(c3ccccc3n2Cc2ccc(C(=O)NO)cc2)C1 [Tubastatin A]
Procedure, shortened: as §1

[3] = compound: CNC(=O)C1=CC=CC=C1NC2=NC(=NC=C2Cl)NC3=C(C=C(C=C3)N4CCOCC4)OC
Procedure, shortened: as §1

[4] = compound: CNC(=O)c1ccc(Nc2ncc(C(F)(F)F)c(NCc3nccnc3N(C)S(C)(=O)=O)n2)cc1 [defactinib]
Procedure, shortened: as §1

[5] = compound: CNc1nc(-c2ccc3c(N)n[nH]c3c2)cc(N2C[C@@H](C(=O)NC3CCCCC3)CC[C@H]2C)n1
Procedure, shortened: as §1

[6] = compound: COC(=O)N[C@@H](C)CNc1nccc(-c2cn(C(C)C)nc2-c2cc(Cl)cc(NS(C)(=O)=O)c2F)n1 [encorafenib]
Procedure, shortened: as §1

[7] = compound: COC(=O)[C@H](CCSC)NC(=O)C1=C(C=C(C=C1)NC[C@H](CS)N)C2=CC=CC=C2
Procedure, shortened: as §1

[8] = compound: COc1cc(Nc2ncc3c(n2)-c2ccc(Cl)cc2C(c2c(F)cccc2OC)=NC3)ccc1C(=O)O [alisertib]
Procedure, shortened: as §1

[9] = compound: COc1cc2nc(-c3cc(F)ccc3O)nc(N[C@@H]3CNC[C@H]3C(C)(C)O)c2cc1OC
Procedure, shortened: as §1

[10] = compound: COc1cc2ncnc(Nc3ccc(F)c(Cl)c3)c2cc1OCCCN1CCOCC1 [gefitinib]
Procedure, shortened: as §1

Chain of UniProt P28288 (P28288 whole entry, looked up): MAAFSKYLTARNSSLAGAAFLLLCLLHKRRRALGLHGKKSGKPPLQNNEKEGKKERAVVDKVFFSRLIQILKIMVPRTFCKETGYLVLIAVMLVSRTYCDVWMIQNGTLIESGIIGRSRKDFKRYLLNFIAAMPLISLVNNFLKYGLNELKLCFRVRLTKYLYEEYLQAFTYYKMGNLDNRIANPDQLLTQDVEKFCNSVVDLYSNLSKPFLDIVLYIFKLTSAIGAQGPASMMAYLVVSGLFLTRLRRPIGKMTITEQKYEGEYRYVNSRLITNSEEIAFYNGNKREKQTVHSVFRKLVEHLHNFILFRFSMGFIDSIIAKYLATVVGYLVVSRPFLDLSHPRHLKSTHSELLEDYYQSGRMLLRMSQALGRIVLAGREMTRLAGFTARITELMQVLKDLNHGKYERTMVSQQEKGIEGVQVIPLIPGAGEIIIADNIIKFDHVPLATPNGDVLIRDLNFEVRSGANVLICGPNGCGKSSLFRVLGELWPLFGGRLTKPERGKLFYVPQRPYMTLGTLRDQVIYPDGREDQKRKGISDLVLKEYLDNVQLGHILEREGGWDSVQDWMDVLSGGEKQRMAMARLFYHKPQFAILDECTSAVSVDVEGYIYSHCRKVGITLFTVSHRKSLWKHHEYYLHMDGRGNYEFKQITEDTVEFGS
Chain of UniProt O14727 (O14727 whole entry, looked up): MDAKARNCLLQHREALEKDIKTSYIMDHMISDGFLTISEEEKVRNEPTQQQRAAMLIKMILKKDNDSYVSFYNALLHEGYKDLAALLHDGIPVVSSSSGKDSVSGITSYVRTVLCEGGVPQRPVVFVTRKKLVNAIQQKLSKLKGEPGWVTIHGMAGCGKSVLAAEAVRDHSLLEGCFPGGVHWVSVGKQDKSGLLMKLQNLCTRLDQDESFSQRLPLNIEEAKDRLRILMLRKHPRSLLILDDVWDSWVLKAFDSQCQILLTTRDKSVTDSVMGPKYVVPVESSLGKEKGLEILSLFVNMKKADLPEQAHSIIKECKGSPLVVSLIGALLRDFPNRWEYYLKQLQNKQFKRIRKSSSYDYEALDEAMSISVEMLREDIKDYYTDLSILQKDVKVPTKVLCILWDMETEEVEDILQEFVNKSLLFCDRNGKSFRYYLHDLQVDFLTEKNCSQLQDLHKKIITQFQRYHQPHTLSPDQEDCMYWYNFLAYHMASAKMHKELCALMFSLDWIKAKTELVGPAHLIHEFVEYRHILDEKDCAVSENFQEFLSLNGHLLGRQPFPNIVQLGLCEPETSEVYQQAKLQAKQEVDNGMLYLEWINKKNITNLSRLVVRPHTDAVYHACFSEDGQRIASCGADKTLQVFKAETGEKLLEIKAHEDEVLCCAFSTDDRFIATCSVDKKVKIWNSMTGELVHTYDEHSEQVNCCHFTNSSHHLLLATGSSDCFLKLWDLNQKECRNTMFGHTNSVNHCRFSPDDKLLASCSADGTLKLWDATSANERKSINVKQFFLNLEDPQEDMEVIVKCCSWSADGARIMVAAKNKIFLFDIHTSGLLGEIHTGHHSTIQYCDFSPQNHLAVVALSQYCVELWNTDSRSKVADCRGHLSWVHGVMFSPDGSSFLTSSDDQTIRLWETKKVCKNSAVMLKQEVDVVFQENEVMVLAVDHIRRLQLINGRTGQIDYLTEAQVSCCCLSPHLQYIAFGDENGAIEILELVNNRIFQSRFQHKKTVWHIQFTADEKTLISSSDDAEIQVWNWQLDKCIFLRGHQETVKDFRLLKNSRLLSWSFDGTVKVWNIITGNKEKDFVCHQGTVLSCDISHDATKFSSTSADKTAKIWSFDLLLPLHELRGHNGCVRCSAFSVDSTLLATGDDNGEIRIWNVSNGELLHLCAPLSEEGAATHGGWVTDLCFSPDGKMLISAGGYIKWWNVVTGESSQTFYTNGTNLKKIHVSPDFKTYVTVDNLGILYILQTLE
Chain of UniProt Q9UG63 (Q9UG63 whole entry, looked up): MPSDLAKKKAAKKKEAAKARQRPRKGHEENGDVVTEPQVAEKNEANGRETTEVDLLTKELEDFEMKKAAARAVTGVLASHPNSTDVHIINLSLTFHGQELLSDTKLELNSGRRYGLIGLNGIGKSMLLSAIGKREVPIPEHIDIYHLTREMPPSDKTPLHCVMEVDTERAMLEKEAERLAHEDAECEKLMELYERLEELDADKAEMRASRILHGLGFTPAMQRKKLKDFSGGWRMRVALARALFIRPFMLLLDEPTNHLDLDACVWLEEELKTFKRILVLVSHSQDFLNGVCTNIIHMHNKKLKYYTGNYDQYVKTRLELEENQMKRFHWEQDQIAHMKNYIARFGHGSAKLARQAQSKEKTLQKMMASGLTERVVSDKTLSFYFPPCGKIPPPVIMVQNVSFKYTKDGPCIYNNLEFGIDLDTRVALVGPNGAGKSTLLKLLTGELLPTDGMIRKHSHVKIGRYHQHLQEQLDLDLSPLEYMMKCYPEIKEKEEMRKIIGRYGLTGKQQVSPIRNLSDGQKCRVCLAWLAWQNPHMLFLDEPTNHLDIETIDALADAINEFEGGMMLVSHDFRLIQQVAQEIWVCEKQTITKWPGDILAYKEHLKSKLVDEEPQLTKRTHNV
Chain of UniProt P42684 (P42684 whole entry, looked up): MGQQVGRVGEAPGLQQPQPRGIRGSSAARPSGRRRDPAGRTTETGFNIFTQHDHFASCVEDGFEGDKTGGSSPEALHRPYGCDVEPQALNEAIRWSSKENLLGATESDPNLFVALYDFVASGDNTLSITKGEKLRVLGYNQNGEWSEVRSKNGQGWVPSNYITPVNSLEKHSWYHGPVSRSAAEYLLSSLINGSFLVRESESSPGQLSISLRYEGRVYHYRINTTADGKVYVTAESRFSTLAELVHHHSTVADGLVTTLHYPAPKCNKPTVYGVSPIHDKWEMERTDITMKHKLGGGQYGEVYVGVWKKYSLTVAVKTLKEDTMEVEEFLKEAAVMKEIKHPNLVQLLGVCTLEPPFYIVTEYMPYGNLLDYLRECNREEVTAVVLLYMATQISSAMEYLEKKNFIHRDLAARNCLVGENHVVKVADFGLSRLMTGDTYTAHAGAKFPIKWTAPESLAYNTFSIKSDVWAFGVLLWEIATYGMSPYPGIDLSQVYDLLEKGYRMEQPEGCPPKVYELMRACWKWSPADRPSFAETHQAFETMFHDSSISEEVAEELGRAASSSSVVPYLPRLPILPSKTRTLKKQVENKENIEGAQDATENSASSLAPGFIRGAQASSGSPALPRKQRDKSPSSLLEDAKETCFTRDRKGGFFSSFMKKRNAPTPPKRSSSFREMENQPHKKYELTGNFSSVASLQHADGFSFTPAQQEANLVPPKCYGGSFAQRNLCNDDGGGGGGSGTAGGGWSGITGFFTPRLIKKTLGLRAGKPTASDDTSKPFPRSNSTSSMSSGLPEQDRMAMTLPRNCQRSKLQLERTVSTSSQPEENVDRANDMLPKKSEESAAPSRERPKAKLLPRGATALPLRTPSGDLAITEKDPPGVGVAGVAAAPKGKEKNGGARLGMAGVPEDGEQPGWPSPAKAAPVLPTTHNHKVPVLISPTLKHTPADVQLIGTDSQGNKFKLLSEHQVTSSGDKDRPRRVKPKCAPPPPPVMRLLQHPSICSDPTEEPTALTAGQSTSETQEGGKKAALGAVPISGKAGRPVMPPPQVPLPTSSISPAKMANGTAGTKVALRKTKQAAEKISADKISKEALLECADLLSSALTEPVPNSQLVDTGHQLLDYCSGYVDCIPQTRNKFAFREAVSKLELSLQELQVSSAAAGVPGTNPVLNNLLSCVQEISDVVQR
Chain of UniProt P10398 (P10398 whole entry, looked up): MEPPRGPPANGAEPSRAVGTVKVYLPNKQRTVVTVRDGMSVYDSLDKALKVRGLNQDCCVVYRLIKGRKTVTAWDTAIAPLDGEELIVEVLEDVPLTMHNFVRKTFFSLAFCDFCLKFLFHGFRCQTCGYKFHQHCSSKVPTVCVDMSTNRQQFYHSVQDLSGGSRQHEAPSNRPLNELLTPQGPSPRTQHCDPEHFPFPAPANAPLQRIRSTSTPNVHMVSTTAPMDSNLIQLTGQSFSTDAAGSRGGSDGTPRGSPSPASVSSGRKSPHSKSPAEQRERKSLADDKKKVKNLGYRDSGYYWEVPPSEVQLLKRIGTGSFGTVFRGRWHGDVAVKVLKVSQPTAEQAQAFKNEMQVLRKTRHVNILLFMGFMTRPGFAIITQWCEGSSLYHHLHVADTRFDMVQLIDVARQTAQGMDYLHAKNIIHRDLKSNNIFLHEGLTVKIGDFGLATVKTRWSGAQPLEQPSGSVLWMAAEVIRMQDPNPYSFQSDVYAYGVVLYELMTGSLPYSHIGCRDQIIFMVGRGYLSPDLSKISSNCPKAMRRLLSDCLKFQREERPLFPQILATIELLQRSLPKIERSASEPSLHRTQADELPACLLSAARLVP
Chain of UniProt Q562R1 (Q562R1 whole entry, looked up): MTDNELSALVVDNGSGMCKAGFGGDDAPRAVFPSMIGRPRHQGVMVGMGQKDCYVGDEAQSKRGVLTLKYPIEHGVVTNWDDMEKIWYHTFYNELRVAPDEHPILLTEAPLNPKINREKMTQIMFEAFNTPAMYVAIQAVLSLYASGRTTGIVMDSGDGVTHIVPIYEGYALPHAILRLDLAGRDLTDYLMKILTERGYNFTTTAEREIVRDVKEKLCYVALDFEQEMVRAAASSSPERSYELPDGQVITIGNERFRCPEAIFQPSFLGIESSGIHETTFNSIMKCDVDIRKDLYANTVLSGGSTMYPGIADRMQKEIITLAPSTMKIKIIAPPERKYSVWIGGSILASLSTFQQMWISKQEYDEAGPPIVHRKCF
Chain of UniProt Q13155 (Q13155 whole entry, looked up): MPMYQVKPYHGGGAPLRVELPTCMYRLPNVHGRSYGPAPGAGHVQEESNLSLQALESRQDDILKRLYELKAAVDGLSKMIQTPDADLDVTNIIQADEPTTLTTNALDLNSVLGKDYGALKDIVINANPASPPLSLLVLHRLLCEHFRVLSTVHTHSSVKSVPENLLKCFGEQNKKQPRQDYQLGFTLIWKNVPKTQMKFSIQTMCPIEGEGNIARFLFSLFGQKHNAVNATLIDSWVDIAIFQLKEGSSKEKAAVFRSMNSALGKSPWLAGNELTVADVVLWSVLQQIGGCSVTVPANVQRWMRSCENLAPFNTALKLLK

Target	log2 fold change [1]	log2 fold change [2]	log2 fold change [3]	log2 fold change [4]	log2 fold change [5]	log2 fold change [6]	log2 fold change [7]	log2 fold change [8]	log2 fold change [9]	log2 fold change [10]
AK1 (UniProt P00568)	0.154	0.009	-0.034	-0.035	-0.007	-0.036	-0.07	0	0.013	-0.019
AP1G2 (UniProt O75843)	0.04	-0.099	0.068	-0.006	0.036	-0.03	-0.015	0.037	0.056	0.03
ARMCX5 (UniProt Q6P1M9)	0.029	-0.105	0.067	0.014	-0.012	0.045	0.023	-0.003	0.035	0.035
ARHGAP21 (UniProt Q5T5U3)	0.032	0.008	0.03	0.015	0.056	0.079	0.101	-0.023	-0.007	-0.095
ARAF (UniProt P10398)	0.036	-0.08	0.019	-0.039	-0.105	0.307 (active)	0.093	-0.048	0.007	0.019
AARS2 (UniProt Q5JTZ9)	0.064	-0.093	-0.011	-0.05	-0.017	0.006	0.106	0.02	-0.119	-0.02
ACIN1 (UniProt E7EQT4)	-0.093	0.095	0.003	-0.038	0.06	0.022	-0.033	-0.039	-0.011	0.051
ACTBL2 (UniProt Q562R1)	-0.083	-0.111	-0.01	0.093	-0.008	-0.226	0.005	-0.273	0.009	-0.223
AIFM2 (UniProt Q9BRQ8)	-0.032	0.044	0.114	0.045	0.099	0.024	0.107	-0.032	-0.034	0.038
AKAP8L (UniProt Q9ULX6)	-0.003	-0.183	0.008	0.003	-0.109	0.059	-0.032	0.043	0.011	0.009
ABL2 (UniProt P42684)	0.007	-0.04	0.082	0.066	-0.108	0.092	-0.068	-0.123	-0.009	-0.176
ANP32E (UniProt Q9BTT0)	0	0.079	-0.007	-0.018	0.056	-0.037	-0.008	-0.019	0.007	-0.061
ABHD11 (UniProt Q8NFV4)	0	0.032	-0.066	0.034	0.087	-0.028	0.173	-0.027	0.022	0.004
ASB6 (UniProt Q9NWX5)	0.097	0.014	-0.006	0.019	0.099	-0.1	0.174	-0.001	0.073	-0.046
AP4B1 (UniProt Q9Y6B7)	-0.053	-0.021	-0.051	-0.001	0.041	0.057	-0.01	-0.014	-0.121	0.031
ABCD3 (UniProt P28288)	-0.064	0.1	-0.114	-0.019	-0.048	0.028	0.444 (active)	0.044	-0.013	0.145
ABCF2 isoform 2 (UniProt Q9UG63)	0.004	-0.169	-0.001	-0.039	0.005	-0.005	0.08	0.014	0.025	-0.02
APAF1 (UniProt O14727)	-0.006	-0.174	-0.026	-0.015	0.008	-0.017	0.129	-0.027	0.061	0.017
AKR1C2 (UniProt P52895)	-0.06	0.061	-0.021	-0.05	-0.151	-0.012	0.018	0.002	0.004	-0.082
AKR1C3 (UniProt P42330)	0.026	0.073	-0.052	0.017	-0.211	-0.026	0.022	0.056	0.028	-0.003
AMMECR1 (UniProt Q9Y4X0)	-0.014	0.022	0.02	0.02	0.003	0.02	-0.01	-0.031	0.011	-0.019
ADRM1 (UniProt Q16186)	0.009	-0.064	-0.027	0.003	0.011	-0.033	0.118	0.032	-0.001	-0.009
ALDH18A1 (UniProt P54886)	-0.005	-0.049	0.005	0.006	-0.01	-0.009	0.062	0.01	0.017	0.001
ARHGAP6 (UniProt O43182)	0.003	-0.201	0.129	0.012	-0.017	0.06	0.063	0.017	-0.012	-0.069
AIMP2 (UniProt Q13155)	0.037	-0.11	0.006	-0.01	-0.007	-0.02	0.093	0.011	-0.028	-0.088
AGL (UniProt P35573)	0.046	-0.099	0.014	0.024	-0.002	0.008	0.178	-0.004	-0.012	-0.007
AHCYL1 (UniProt O43865)	0.025	-0.096	0.051	0.06	0.037	0.01	0.009	-0.041	-0.003	-0.012
AMD1 (UniProt P17707)	-0.039	-0.084	0.071	-0.003	0.008	-0.08	-0.107	0.027	0.261	0.041
ANXA2 isoform 2 (UniProt P07355)	0.012	0.013	-0.012	-0.011	-0.026	-0.03	-0.007	0.002	0.003	-0.009
AGPS (UniProt O00116)	-0.011	0.039	-0.046	-0.003	0.011	-0.005	-0.125	0.035	-0.03	-0.002
